Screens (PubChem)
PREPL inh – PREPL enzyme inhibitors, primary screen, biochemical, fluorescence polarization; Prolyl endopeptidase-like (Homo sapiens), Q4J6C6; recombinant PREPL, fluorescence polarization activity-based probe; inhibition, % at 5.96 µM; 320,000 tested, 0.68% active; in the data active = inhibition above about 43%
CHT PAM – CHT positive allosteric modulators, primary screen, cell-based, membrane potential dye, choline EC20. B-score at 10 µM. CHT-expressing cells; active compounds read high; LV-AA mutant CHT in HEK293 cells. 310,000 tested, 0.49% active. AID 488977, 2010. High affinity choline transporter 1 (Homo sapiens), Q9GZV3;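 active = initial fluorescence not abnormally high and integrated response B-score, plate-corrected, over 3 SD above library mean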
AI-2 QS mod – Vibrio harveyi AI-2 quorum sensing modulators, primary screen, JMH597 strain, luminescence/OD600 ratio; Vibrio harveyi JMH597 AI-2 luminescence/OD600 ratio, 9 h; active compounds read low; strain lacks LuxN and CqsS sensors; 0 = neutral-control median; 300,000 tested, 0.4% active; activity change, % at 7.5 µM; in the data active = activity change below about -75%, passing the limit was not always enough; inconclusive = no clear call, values can overlap the other calls;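 also: luminescence divided by OD600 gain over 9 h not by final OD600 alone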
CHT inh – inhibitors of human choline transporter CHT; High affinity choline transporter 1 (Homo sapiens), Q9GZV3; CHT-expressing cells, membrane potential dye, choline response; active compounds read low; B-score at 10 µM; 310,000 tested, 0.86% active;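 active = B-score over 3 SD under the library average, and starting fluorescence ratio not unusually high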;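 also: choline stimulus applied at its EC90 after an EC20 pre-addition; B-score computed on integrated fluorescence ratio after choline addition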
ALR H2O2 inh – inhibitors of human ALR sulfhydryl oxidase, primary screen, biochemical, H2O2 detection, HRP-luminol luminescence, single point | AID 485317, 2010 | purified ALR, DTT oxidation | inhibition, % (no concentration beside the values) | 290,000 tested, 3.8% active | FAD-linked sulfhydryl oxidase ALR (Homo sapiens), P55789;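 active = mean replicate inhibition above about 79%, with every replicate also reaching it, limit read from the data; inconclusive = only one of the two criteria met; inactive = mean below limit and not every replicate reaching it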
Target sequence (P55789 whole entry, looked up): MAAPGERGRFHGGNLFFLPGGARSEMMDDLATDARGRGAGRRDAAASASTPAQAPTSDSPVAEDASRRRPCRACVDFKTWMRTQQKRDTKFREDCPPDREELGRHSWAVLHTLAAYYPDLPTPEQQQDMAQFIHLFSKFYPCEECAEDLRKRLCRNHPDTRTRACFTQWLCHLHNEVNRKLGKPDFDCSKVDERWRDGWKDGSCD
Numbers stand for hits; - = inactive; ? = inconclusive; . = no result shown. A selection: hits, their analogues and other compounds. The true share with any hit is near 5%.

SMILES | PREPL inh | CHT PAM | AI-2 QS mod | CHT inh | ALR H2O2 inh
CP(=O)(Nc1ccccc1)C(Cl)(Cl)Cl (stereo not drawn) | - | - | - | - | .
C=CCn1c(O)c(C(C)=Nc2cc(OC)ccc2OC)c(=O)[nH]c1=O | - | - | - | - | -
CCN(CC)c1ccc(/C=C/[N+](=O)[O-])cc1 | - | - | - | - | 99
C=CCN1C(=O)/C(=C/c2ccc(N3CCOCC3)o2)C(=O)NC1=S | - | - | - | - | -
O=c1c2ccccc2nc(CSc2ncnc3nc[nH]c23)n1-c1ccc(Cl)c(Cl)c1 | - | - | - | - | -
Clc1ccccc1CN1CCN(c2cccc3[nH]ccc23)CC1 | - | - | - | - | 97
Oc1cc2c(cc1O)[C@H]1c3ccccc3CN[C@@H]1CC2 | - | - | - | - | 99
O=C1NC(=O)N(c2ccccc2F)C(=O)/C1=C/c1ccc(Sc2nc3ccccc3[nH]2)o1 | - | - | . | - | 98
CC1CC(OP(O)(=S)c2ccc(N(C)C)cc2NC(=O)c2cccs2)CC(C)(C)C1 (stereo not drawn) | - | - | - | - | 99
Oc1ccc(C2=CCNCC2)cc1O | - | - | - | - | 99
COC(=O)C1=C(c2ccc(F)cc2OCc2ccccc2)C[C@@H]2CC[C@H]1N2C(=O)NCc1ccccc1Cl | - | . | . | . | -
CCOP(=O)(OCC)C(NS(=O)(=O)c1ccccc1)C(Cl)(Cl)Cl (stereo not drawn) | - | - | - | - | -
CCOc1cc(/C=C2\C(=O)NC(=O)N(C)C2=O)cc([N+](=O)[O-])c1O | - | - | - | - | .
Cc1cc(C)n(-c2ccc(NN=C(C#N)C#N)cc2)n1 | - | - | - | - | 98
CN(C(=O)Oc1ccc(C(C)(C)C)cc1)c1ccccc1 | - | - | - | - | -
Oc1ccc(/C=N/NP(=S)(c2ccccc2)c2ccccc2)cc1O | - | - | - | - | 99
Cc1ccc(NC(=O)CSc2nnc([C@@H](N)Cc3c[nH]c4ccccc34)o2)c(C)c1 | - | - | - | - | 98
COc1cc(/C=C/C(=O)c2c(O)n(CCc3ccccc3)c(=O)[nH]c2=O)ccc1O | - | - | - | - | 97
O=C(O)COc1ccc(Cl)cc1Cl | - | - | - | - | .
Clc1ccccc1CN1CCN(c2ccccc2)CC1 | - | - | - | - | 99
CCc1ccccc1NC(=O)CSc1nnc([C@@H](N)Cc2c[nH]c3ccccc23)o1 | - | - | - | - | -
CNC(C)Cc1ccccc1Sc1ccc(O)cc1 (stereo not drawn) | - | - | - | - | 99
C=CCN1CCc2cccc3c2[C@H]1Cc1ccc(O)c(O)c1-3 | - | - | - | - | 99
CC(=O)OC(C)(C)/C=C/C(=O)C(C)(O)C1[C@H](O)C[C@@]2(C)C3CC=C4C(CC[C@@H](O)C4(C)C)[C@]3(CO)C(=O)C[C@]12C (stereo partly drawn) | - | 8.7 | - | - | -
O=C(N/N=C/c1c(O)n(Cc2ccc(F)cc2)c(=O)[nH]c1=O)c1ccccc1O | - | - | - | - | 97
SMILES | PREPL inh | CHT PAM | AI-2 QS mod | CHT inh | ALR H2O2 inh
NC(Cc1cc(O)c(O)cc1O)C(=O)O (stereo not drawn) | 67 | - | . | - | .
O=C(NCc1cccnc1)C(Cl)(Cl)Cl | - | - | - | - | -
O=C(/C=C/c1ccc2c(c1)OCO2)c1c(O)n(CCc2ccccc2)c(=O)[nH]c1=O | - | - | . | - | -
COC(=O)C1=C(c2ccc(OC(F)(F)F)cc2)C[C@@H]2CC[C@H]1N2C(=O)NCc1cc(C)oc1C(F)(F)F | - | . | . | . | -
CCn1c(O)c(/C=N/NC(=O)c2ccccc2)c(=O)[nH]c1=S | - | - | - | - | -
Cc1cccc(N2C(=O)NC(=O)/C(=C\c3ccc(N4CCOCC4)cc3)C2=O)c1 | - | - | - | - | -
Cc1cc(=O)oc2cc3c(cc12)CCCN3 | - | - | - | - | 93
CCCCC/C(=N\O)c1c[nH]c2ccccc12 | - | - | ? | - | -
CCNc1ccc(P(=S)(N(C)C)N(C)C)cc1 | - | - | - | - | 99
N/C(=N/[N+](=O)[O-])N1CCN(C(=O)c2ccc(Cl)cc2)CC1 | - | - | - | - | -
C=CCN1C(=O)NC(=O)/C(=C\c2ccc(-c3ccccc3[N+](=O)[O-])o2)C1=O | - | - | - | - | 98
COc1ccc(-c2nn(CCC#N)cc2C(=O)Nc2ccccc2Br)cc1 | - | - | - | - | -
COC(=O)C1=C(c2c(C)noc2C)C[C@@H]2CC[C@H]1N2C(=O)N1CCC(C)CC1 | - | . | . | . | -
